“And” between values parts separate entries of the source, which are not always exact repeats. Equal entries are not always repeated. The source made the active and inactive calls.
Legend:
Albumin (Bos taurus) = Albumin (Bos taurus) (UniProt P02769); assay: compounds binding labelled BSA control protein – biochemical, small-molecule microarray, Alexa647 label, 635/667 nm fluorescence, artefact control for SMM control protein annotation, profiling panel (AID 1118); details: BSA-A647 binding, fluorescence 635 nm, higher = more signal;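 note: score merges 667 nm emission intensity and signal-to-noise per printed compound spot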
Chain of Albumin (Bos taurus) (P02769 whole entry, looked up): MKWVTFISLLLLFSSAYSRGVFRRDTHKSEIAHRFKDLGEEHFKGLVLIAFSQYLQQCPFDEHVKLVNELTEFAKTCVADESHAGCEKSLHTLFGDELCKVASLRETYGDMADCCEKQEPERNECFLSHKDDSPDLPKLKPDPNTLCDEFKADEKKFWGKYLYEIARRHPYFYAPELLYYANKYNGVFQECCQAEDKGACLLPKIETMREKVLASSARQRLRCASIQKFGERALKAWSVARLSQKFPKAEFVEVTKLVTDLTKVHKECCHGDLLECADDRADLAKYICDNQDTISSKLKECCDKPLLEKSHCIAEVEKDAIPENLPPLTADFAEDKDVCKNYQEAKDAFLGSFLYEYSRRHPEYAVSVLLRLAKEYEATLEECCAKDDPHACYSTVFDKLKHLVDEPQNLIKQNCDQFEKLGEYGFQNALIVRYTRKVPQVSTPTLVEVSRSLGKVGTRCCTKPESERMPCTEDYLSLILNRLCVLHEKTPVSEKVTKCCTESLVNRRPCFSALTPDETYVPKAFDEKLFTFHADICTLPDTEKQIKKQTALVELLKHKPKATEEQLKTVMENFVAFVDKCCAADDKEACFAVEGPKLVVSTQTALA

[1] = probe aXIP binding to arrayed compounds – biochemical, NeuroSMM set, 635/667 nm fluorescence, primary screen (AID 1119); details: small-molecule microarray, higher = more signal, called active from +8 up or from −8 down;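 note: probe is the protein aXip251-270 applied at 1 µg/mL to compound-printed slides; binding of probe to printed compounds measured as 667 nm fluorescence plus signal to noise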
[2] = probe aNOTCH3 binding on compound microarray – biochemical, small-molecule microarray, 635/667 nm fluorescence, primary screen (AID 1120); details: higher = more signal;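 note: probe is a biotin-tagged antibody raised against NOTCH3 rather than NOTCH3 protein; score merges spot fluorescence near 667 nm with spot signal to noise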
[3] = probe aNOTCH2 binding on compound microarray – biochemical, small-molecule microarray, 635/667 nm fluorescence, primary screen (AID 1121); details: higher = more signal;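 note: score merges feature fluorescence read at 667 nm with its signal to noise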
[4] = target: Carbonic anhydrase 2 (Homo sapiens) (UniProt P00918); assay: compounds binding carbonic anhydrase 2 – biochemical, small-molecule microarray, Alexa647-labelled CAII, profiling panel (AID 1122); details: CAII-A647 binding fluorescence, higher = more signal
[5] = COS7 lysate on small-molecule microarray, probe aHis, 635 nm (AID 1123); details: COS7 cell lysate, fluorescence, higher = more signal;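 note: z-score combines 667nm fluorescence intensity with signal-to-noise per printed compound spot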
[6] = probe aLAP1 signal on lysate-treated microarray – cell lysate, small-molecule microarray, COS7 lysate, primary screen (AID 1124); details: probe aLAP1, fluorescence, higher = more signal;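 note: lysate comes from COS7 cells expressing LAP1 and is applied at 0.3 µg/mL; score merges spot fluorescence near 667 nm with signal-to-noise over triplicate slides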
Sam68 (KHDRBS1) = assay: compounds binding KHDRBS1 protein – biochemical, small-molecule microarray, 635 nm fluorescence, primary screen (AID 1125); details: higher = more signal;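 note: score merges 667 nm channel intensity with signal to noise over triplicate slides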
[7] = tested on: Chordin-like protein 2 (CHRDL2); assay: compounds binding chordin-like 2 – biochemical, small-molecule microarray, 635 nm fluorescence, primary screen (AID 1126); details: fluorescence 635 nm, higher = more signal;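 note: printed compound slides probed with Chrdl2 protein at 4 µg/mL for 1 h at 4 C; score merges 667 nm emission intensity with signal to noise over three replicate slides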
[8] = target: Concanavalin-A (Canavalia ensiformis) (UniProt P02866); assay: compounds binding concanavalin A lectin – biochemical, small-molecule microarray, Alexa647 label, 635 nm, artefact control for SMM control protein annotation, primary screen (AID 1127); details: ConA-A647 binding fluorescence, higher = more signal;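 note: z combines 667 nm emission intensity with signal-to-noise across three replicate slides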
Chain of Concanavalin-A (Canavalia ensiformis) (P02866 whole entry, looked up): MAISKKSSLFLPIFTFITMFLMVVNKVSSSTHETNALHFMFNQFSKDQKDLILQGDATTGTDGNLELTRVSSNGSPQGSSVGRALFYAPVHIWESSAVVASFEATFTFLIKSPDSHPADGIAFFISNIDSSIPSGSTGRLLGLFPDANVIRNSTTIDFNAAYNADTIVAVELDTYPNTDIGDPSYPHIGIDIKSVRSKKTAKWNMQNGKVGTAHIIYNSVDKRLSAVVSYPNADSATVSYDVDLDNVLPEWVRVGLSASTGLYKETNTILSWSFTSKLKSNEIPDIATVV

[9] = compounds binding Alexa647 anti-His antibody – biochemical, small-molecule microarray, 635 nm fluorescence, artefact control for SMM control protein annotation, primary screen (AID 1128); details: higher = more signal;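 note: score merges feature fluorescence with signal-to-noise for each printed compound spot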
[10] = tested on: Human papillomavirus type 1a E7 protein (residues 1-88); assay: HPV1a E7 small-molecule binders, primary screen, biochemical, small-molecule microarray, residues 1-88, 635 nm (AID 1129); details: small-molecule microarray binding, fluorescence 635 nm; higher = more signal
[11] = target: Focal adhesion kinase 1 (Homo sapiens) (UniProt Q05397); assay: PTK2 protein binding on printed compound slides – biochemical, small-molecule microarray, 635/667 nm fluorescence, BSA, DTT, primary screen (AID 1130); details: 635 nm fluorescence, higher = more signal;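 note: composite of spot emission at 667 nm and signal to noise over triplicate slides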
Chain of Focal adhesion kinase 1 (Homo sapiens) (Q05397 whole entry, looked up): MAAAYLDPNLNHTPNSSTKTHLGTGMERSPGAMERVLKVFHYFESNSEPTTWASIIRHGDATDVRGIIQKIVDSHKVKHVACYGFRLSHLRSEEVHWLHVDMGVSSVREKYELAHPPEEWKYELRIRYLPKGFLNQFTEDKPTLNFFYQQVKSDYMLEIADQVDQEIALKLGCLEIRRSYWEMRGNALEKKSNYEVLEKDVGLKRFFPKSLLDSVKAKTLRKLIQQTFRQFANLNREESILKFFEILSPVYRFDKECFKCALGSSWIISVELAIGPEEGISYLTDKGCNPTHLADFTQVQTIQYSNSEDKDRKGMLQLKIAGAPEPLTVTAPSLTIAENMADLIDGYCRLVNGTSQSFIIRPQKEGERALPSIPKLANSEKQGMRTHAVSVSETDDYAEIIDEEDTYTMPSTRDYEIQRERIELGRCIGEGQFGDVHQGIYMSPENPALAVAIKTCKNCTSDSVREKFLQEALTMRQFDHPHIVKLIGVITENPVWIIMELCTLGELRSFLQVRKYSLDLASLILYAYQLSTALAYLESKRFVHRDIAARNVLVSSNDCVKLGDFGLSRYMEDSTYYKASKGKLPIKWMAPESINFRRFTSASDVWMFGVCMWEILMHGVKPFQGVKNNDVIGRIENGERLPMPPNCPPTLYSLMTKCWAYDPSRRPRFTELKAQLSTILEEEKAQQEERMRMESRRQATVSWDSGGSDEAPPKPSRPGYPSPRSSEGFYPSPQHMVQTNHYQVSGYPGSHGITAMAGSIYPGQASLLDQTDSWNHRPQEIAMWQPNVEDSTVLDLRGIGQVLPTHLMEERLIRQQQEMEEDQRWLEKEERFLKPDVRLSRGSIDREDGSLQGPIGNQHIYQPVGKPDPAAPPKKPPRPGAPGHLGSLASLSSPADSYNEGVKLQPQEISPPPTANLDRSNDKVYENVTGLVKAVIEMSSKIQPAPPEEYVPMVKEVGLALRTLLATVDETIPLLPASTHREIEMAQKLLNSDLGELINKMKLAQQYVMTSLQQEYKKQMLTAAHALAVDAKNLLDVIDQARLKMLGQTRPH

[12] = tested on: Fibrinogen (Alexa647-labelled); assay: Alexa647-fibrinogen binding to printed small molecules – biochemical, small-molecule microarray, 635/667 nm fluorescence, artefact control for SMM control-protein annotation, profiling panel (AID 1131); details: fibrinogen-A647 binding fluorescence, higher = more signal;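 note: z-score merges 667 nm fluorescence with per-spot signal-to-noise over triplicate slides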
[13] = target: Follistatin (Homo sapiens) (UniProt P19883); assay: FST protein binding to printed compounds – biochemical, small-molecule microarray, 635/667 nm fluorescence, primary screen (AID 1132); details: 635 nm fluorescence, higher = more signal
Chain of Follistatin (Homo sapiens) (P19883 whole entry, looked up): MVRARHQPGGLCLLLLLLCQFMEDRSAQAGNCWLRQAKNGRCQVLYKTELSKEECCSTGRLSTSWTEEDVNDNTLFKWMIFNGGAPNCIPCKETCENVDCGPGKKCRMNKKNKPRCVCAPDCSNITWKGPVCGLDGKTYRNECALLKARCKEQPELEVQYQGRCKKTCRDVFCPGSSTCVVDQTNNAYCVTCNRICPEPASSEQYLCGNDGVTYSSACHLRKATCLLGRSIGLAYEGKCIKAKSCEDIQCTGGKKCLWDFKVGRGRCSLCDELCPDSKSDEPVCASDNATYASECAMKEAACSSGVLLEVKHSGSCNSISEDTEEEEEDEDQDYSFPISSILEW

[14] = target: Fibroblast growth factor 2 (Homo sapiens) (UniProt P09038); assay: basic fibroblast growth factor binding to printed compounds – biochemical, small-molecule microarray, 635/667 nm fluorescence, primary screen (AID 1133); details: FGF2, fluorescence 635/667, higher = more signal
Chain of Fibroblast growth factor 2 (Homo sapiens) (P09038 whole entry, looked up): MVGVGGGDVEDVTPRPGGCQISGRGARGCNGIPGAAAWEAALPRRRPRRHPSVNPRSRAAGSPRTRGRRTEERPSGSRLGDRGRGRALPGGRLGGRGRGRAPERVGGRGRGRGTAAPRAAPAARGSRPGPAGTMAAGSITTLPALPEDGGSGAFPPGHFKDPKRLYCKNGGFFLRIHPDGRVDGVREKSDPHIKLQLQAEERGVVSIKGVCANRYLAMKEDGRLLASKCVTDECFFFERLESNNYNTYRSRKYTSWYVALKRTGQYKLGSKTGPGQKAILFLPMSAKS

[15] = JC-1 mitochondrial potential readout, lung cancer cells – cell-based, A549, JC-1 fluorescence, basal, 24 h, 100 nL, profiling panel (AID 1138); details: higher = more signal;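 note: A549 lung adenocarcinoma cells under basal conditions with no added stimulus; test concentration not given here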
Lefty1 = Lefty1 protein binding to printed compounds – biochemical, small-molecule microarray, 635/667 nm fluorescence, primary screen (AID 1139); details: fluorescence 635/667, higher = more signal
[16] = tested on: wheat germ agglutinin (Triticum aestivum), Alexa647-labelled; assay: Alexa647-WGA lectin binding to printed small molecules – biochemical, small-molecule microarray, 635/667 nm fluorescence, artefact control for SMM control-protein annotation, profiling panel (AID 1140); details: WGA-A647 binding, 635 nm fluorescence, higher = more signal;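 note: score merges 667 nm feature emission with signal to noise over triplicate slides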
[17] = target: Luciferin 4-monooxygenase (Photinus pyralis) (UniProt P08659); assay: inhibition of purified Photinus pyralis luciferase – biochemical, luminescence, purified enzyme, 2006 set, primary screen (AID 1141); details: purified firefly luciferase, SteadyGlo luminescence, 30 min; higher = more signal, called active from +8 up or from −8 down;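 note: cell-free assay with purified firefly luciferase at 100 ng per well in PBS; test concentration not given here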
Chain of Luciferin 4-monooxygenase (Photinus pyralis) (P08659 whole entry, looked up): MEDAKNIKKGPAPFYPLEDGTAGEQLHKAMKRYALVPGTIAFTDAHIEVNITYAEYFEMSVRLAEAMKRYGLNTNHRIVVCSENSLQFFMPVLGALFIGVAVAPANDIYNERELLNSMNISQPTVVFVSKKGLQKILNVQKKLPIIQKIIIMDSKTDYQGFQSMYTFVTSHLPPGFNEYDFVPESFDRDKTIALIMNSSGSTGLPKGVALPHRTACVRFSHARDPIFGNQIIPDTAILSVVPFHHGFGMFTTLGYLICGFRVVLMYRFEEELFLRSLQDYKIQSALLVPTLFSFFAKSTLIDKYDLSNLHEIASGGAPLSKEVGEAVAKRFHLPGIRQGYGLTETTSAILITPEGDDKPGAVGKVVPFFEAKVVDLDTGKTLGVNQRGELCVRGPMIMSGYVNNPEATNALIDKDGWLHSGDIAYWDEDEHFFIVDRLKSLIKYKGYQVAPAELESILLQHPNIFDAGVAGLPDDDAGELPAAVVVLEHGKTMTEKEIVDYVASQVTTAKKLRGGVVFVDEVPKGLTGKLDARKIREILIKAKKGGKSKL

In the case of C=CCN(CCCCC)C(=O)C(c1cccs1)N(C(=O)/C=C\C(=O)O)c1c(Cl)cccc1CO (stereo not given), the composite z-score (Albumin (Bos taurus)) is reported as -0.678 and -0.603, the composite Z-score [1] is reported as -0.798 (inactive) and 0.414 (inactive) and the composite z-score [2] is reported as -0.533 and -0.396. For the same compound, the composite z-score [3] was -0.057 and -0.187, the composite z-score [4] was 0.91 and 0.768 and the composite z-score [5] was -0.774 and -0.96. The composite z-score [6] was 1.62 and -0.0008, the composite z-score (Sam68 (KHDRBS1)) was -1.09 and -1.41 and the composite z-score [7] was -2.67 and -1.87. The composite z-score [8] was -0.906 and -1.52, the composite z-score [9] was -2 and 0.586 and the composite z-score [10] was -0.682 and -0.485. The composite z-score [11] was -0.519 and -0.564, the composite z-score [12] was -1.31 and -2.3 and the composite z-score [13] was -1.36 and -2.16. The composite z-score [14] was -2.06 and -2.71, the z-score [15] was -0.634 and 0.534 and the composite z-score (Lefty1) was -1.88 and -1.54. For the same compound, the composite z-score [16] was -1.74 and -0.357 and the z-score [17] was -0.0903 (inactive) and -0.46 (inactive).

With C=CCN(C(=O)C1N(c2c(Cl)cccc2CO)C(=O)C2C(C(=O)O)C3C=CC21O3)C(C)(C)C (stereo not given) the composite z-score (Albumin (Bos taurus)) was 0.393 and -0.872, the composite Z-score [1] was 0.0388 (inactive) and -0.166 (inactive) and the composite z-score [2] was -0.479 and -0.47. The composite z-score [3] was -0.253 and -0.185, the composite z-score [4] was 0.791 and -0.713 and the composite z-score [5] was -0.556 and -0.856. For the same compound, the composite z-score [6] was -0.0145 and -0.779, the composite z-score (Sam68 (KHDRBS1)) was -1.2 and -2.06 and the composite z-score [7] was -2.06 and -2.92. For the same compound, the composite z-score [8] was -1.09 and -0.331, the composite z-score [9] was -0.687 and -0.455 and the composite z-score [10] was 0.0063 and -0.941. For the same compound, the composite z-score [11] was -0.0019 and 0.0154, the composite z-score [12] was -0.925 and -0.724 and the composite z-score [13] was -0.85 and -0.957. For the same compound, the composite z-score [14] was -1.46 and -0.409, the z-score [15] was -0.868 and 1.49 and the composite z-score (Lefty1) was -1.33 and -1.93. The composite z-score [16] was -0.0278 and -0.665 and the z-score [17] was 1.15 (inactive) and -1.5 (inactive).

With COc1ccc(COC(=O)NN=C2C[C@@H](O)[C@@H](O)[C@@H]3[C@@H]4C(=O)N(C(C)(C)C)C(=O)[C@@H]4CC[C@H]23)cc1 the composite z-score (Albumin (Bos taurus)) was 0.682, the composite Z-score [1] was 1.08 (inactive) and the composite z-score [2] was -0.194. The composite z-score [3] was -0.0001, the composite z-score [4] was 0.633 and the composite z-score [5] was 0.7. It also gave a composite z-score [6] of 1.51, a composite z-score (Sam68 (KHDRBS1)) of 1.22 and a composite z-score [7] of 0.0955. It also gave a composite z-score [8] of -0.457, a composite z-score [9] of 1.34 and a composite z-score [10] of 0.797. It also gave a composite z-score [11] of 0.0704, a composite z-score [12] of 0.816 and a composite z-score [13] of 0.126. The composite z-score [14] was 0.699, the z-score [15] was 0.453 and the composite z-score (Lefty1) was 0.281. The composite z-score [16] was 0.0873 and the z-score [17] was -1.08 (inactive).

With C#CCCCON=C1C[C@@H](O)[C@@H](O)[C@@H]2[C@@H]3C(=O)N(C4CCCCC4)C(=O)[C@@H]3CC[C@H]12 the composite z-score (Albumin (Bos taurus)) was 0.691, the composite Z-score [1] was -0.393 (inactive) and the composite z-score [2] was -0.0006. It also gave a composite z-score [3] of -0.11, a composite z-score [4] of 0.508 and a composite z-score [5] of 0.186. For the same compound, the composite z-score [6] was 0.806, the composite z-score (Sam68 (KHDRBS1)) was 0.866 and the composite z-score [7] was -0.133. For the same compound, the composite z-score [8] was 1.15, the composite z-score [9] was 1.31 and the composite z-score [10] was 1.1. The composite z-score [11] was 0.498, the composite z-score [12] was 0.962 and the composite z-score [13] was -0.0195. The composite z-score [14] was 0.0951, the z-score [15] was 0.83 and the composite z-score (Lefty1) was 0.112. The composite z-score [16] was 0.698 and the z-score [17] was -1.01 (inactive).

In the case of C=CCN(C(=O)C1N(C(C)(C)CO)C(=O)C2C(C(=O)O)C3C=CC21O3)c1ccc(OC)cc1 (stereo not given), the composite z-score (Albumin (Bos taurus)) is reported as -0.821 and -2.22, the composite Z-score [1] is reported as 1.39 (inactive) and -0.174 (inactive) and the composite z-score [2] is reported as -0.383 and -0.578. The composite z-score [3] was -0.154 and -0.147, the composite z-score [4] was 0.548 and 0.314 and the composite z-score [5] was 0.0457 and -0.218. The composite z-score [6] was 0.995 and -0.102, the composite z-score (Sam68 (KHDRBS1)) was -0.718 and -1.28 and the composite z-score [7] was -4.67 and -4.11. The composite z-score [8] was -0.79 and -1.96, the composite z-score [9] was -2.21 and -2.2 and the composite z-score [10] was -1.08 and -1.45. For the same compound, the composite z-score [11] was -0.488 and -0.747, the composite z-score [12] was -1.1 and -1.88 and the composite z-score [13] was -2.74 and -3.18. The composite z-score [14] was -2.91 and -2.56, the z-score [15] was 0.869 and 0.79 and the composite z-score (Lefty1) was -2.07 and -3.54. The composite z-score [16] was -1.08 and -2.01 and the z-score [17] was -2.06 (inactive) and -1.09 (inactive).

Reference: PubChem BioAssay
